# Tests used:
# Assay in all cases: PBM binding z-score (relative to random genomic background probes); higher = stronger binding; sequences stand for … in GC…GCGATTGACAGCGTAGAATGAAGG
# [1] = system: PPARg:RXRa DBDmut IVT, anti-RXR (DBD mutation: RXRa K156A/R161A, NR concentration 270 nM, RXRa partner concentration 90 nM)
# Method in brief: (§1)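 Binding z-scores were set against random background probes. The data came from custom Agilent 4×180K protein-binding microarrays carrying double-stranded probes with 34-nt variable regions, incubated 1 h with ligand-free nuclear receptor dimers. Partner-specific antibodies detected binding, and scanned fluorescence was regression-normalized.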
# [2] = system: PPARg:RXRa IVT, anti-PPARg (NR concentration 270 nM, RXRa partner concentration 90 nM)
# Method in brief: as §1
# [3] = system: PPARg DBDmut:RXRa IVT, anti-PPARg (DBD mutation: PPARg1 K132A/R137A, NR concentration 270 nM, RXRa partner concentration 90 nM)
# Method in brief: as §1
# [4] = system: PPARg DBDmut IVT, anti-PPARg (DBD mutation: PPARg1 K132A/R137A, NR concentration 270 nM)
# Method in brief: as §1
# [5] = system: PPARg homodimer (NR concentration 180 nM)
# Method in brief: as §1
# [6] = system: PXR:RXRa (NR concentration 270 nM, RXRa partner concentration 90 nM)
# Method in brief: as §1
# [7] = system: PXR homodimer (NR concentration 270 nM)
# Method in brief: as §1
# [8] = system: RARa:RXR (NR concentration 270 nM, RXRa partner concentration 90 nM)
# Method in brief: as §1
# [9] = system: RARa homodimer (NR concentration 270 nM)
# Method in brief: as §1
# [10] = system: RARb:RXRa (NR concentration 270 nM, RXRa partner concentration 90 nM)
# Method in brief: as §1
Sequence,PBM binding z-score [1],PBM binding z-score [2],PBM binding z-score [3],PBM binding z-score [4],PBM binding z-score [5],PBM binding z-score [6],PBM binding z-score [7],PBM binding z-score [8],PBM binding z-score [9],PBM binding z-score [10]
AGTCAAAGTTCAGGGCGAGGTAACGTAAAGCACG,0.0616,2.24,-0.0376,0.418,2.91,3.19,1.1,2.93,1.23,4.49
GCTACTTGGTCAGTAAAAGGTCACACACCGGTCG,1.59,3.24,0.501,1.24,5.33,5.09,1.32,6.09,2.99,4.23
CCGACTGGGGCAAGGTTTCCATAACGCACAGCCA,2.98,3.2,-0.0108,-1.24,0.216,-0.725,-0.351,-0.351,-0.575,0.592
AGAATGAGGTTAAGATCAGGAAAACAGAATACAT,2.5,2.67,1.33,0.813,0.0242,1.08,0.189,1.93,0.732,1.9
TAGCCTAGGTCAGATCGGGCCAGTAAACGCTATA,0.412,1.24,-0.563,-0.294,-0.374,1.12,-0.666,0.814,-1.71,2.85
CTACCAAGGTGAACACGGTCGTTGATTACTATTC,2.72,2.43,0.613,-0.0431,0.251,0.292,0.00892,0.57,0.749,1.88
ATCTCTAGGTAATGTTCAGTGAAAGATCGATAGA,2.57,1.63,1.27,1.25,0.598,0.381,0.219,0.543,0.802,0.148
ATACCAAGGTGATCGTGAGGTCGATGATACTAAC,0.508,1.52,0.609,0.528,0.828,1.91,0.391,1.9,0.262,1.55
GATACAGGGTCAAGGCCTGAGTACGCGTATTGAT,2.78,3.87,0.27,0.16,1.74,3.43,0.0722,3.99,0.47,4.4
CAAACTAGTTCACAGAGGTCAAAGTCCGTGCGTA,2.43,3.25,0.945,0.72,4.3,7.16,14.3,7.22,2.73,4.46
GCTTACGGGTCAAAGGTTATCGCATGAATAGAAT,5.17,6.06,0.968,0.942,2.75,6.19,0.364,8.16,0.571,4.76
CGAACTAGGTCAGAACAGGCCAGTGAAGGATGAT,6.91,7.16,0.994,-0.348,1.63,0.505,-0.233,1.18,-0.387,2.97
TCATATAGGTAACGGTGAAAGTCGAACGATATGA,4.89,4.04,1.45,1.23,-0.0318,0.0146,-0.0521,0.23,0.533,0.479
TCTTGTAGATCAAGCAGGTTACGAAAGCCTGAGT,1.76,1.04,-0.0946,0.435,0.37,0.615,-0.0528,0.951,-0.22,0.516
ATATGTAGGTTATTGGGTCATTCAGTTTGCGCAT,7.67,8.16,4.52,3.64,4.1,3.06,4.6,3.36,2.83,2.5
GGACCGAGGGCAAGTTGATAGCAGAGTTTGATGG,0.956,0.614,-1.14,-1.16,0.433,0.556,0.539,0.315,-0.39,2.6
ATATGTAGGTTATCGAGTCATTCAGTTTGCGCAT,6.65,6.84,3.25,2.73,1.91,0.622,0.241,0.687,1,0.872
CCTGCTAGGTCAATGGTCCGCTAAAGCAGCTCGC,4.03,3.49,-0.758,-0.248,0.967,0.521,-0.206,1.27,-0.566,3.68
CCTACTGGGCCAAAAAGGACATTGATGCCGATAA,3.5,2.63,-0.447,0.0111,0.363,-0.396,0.177,-0.191,0.526,0.68
TCGAATAGGTTAGGGGCATTCAGAATGGCGTCGA,1.9,0.68,-0.275,-0.57,0.452,0.695,0.0158,0.806,0.0673,1.5
ACAATTAGTTGACTTAGGGCAACCGATACGACGC,0.0819,0.506,0.981,1.45,0.921,-0.00518,0.761,0.318,0.646,0.888
ACTATTAGTTGAGACGAGAGCAACCGATAGGTTG,-0.112,-0.0541,0.442,0.157,0.139,-0.467,-0.273,-0.313,0.747,-0.263
TCTGCTAGGTCAGTTGGTCAGCAAACGAGCTGCC,2.75,2.88,0.288,0.656,0.233,0.285,-0.998,0.565,-1.22,3.25
TCTTGTAGATCAGTAGAGGTTAAGAAAGTGCGCT,1.74,0.609,1.08,0.665,0.247,2.93,-0.0152,1.63,0.74,0.882

Sequence,PBM binding z-score [1],PBM binding z-score [2],PBM binding z-score [3],PBM binding z-score [4],PBM binding z-score [5],PBM binding z-score [6],PBM binding z-score [7],PBM binding z-score [8],PBM binding z-score [9],PBM binding z-score [10]
TCAGACAGGTGAAGGTTACTCAGGTACGCAGTCG,2.66,1.5,0.0117,0.759,1.02,1.38,0.43,1.55,0.589,1.83
TCTTGTAGATCAGCAGGTGAAGAAAGCTGGCCAA,1.32,0.857,0.193,-0.252,-1.42,-0.182,-0.577,0.0618,-0.865,-0.138
TTACCAAGGTGAAGGGCGTTGATCCCTCTGTAGA,1.73,2.43,-0.0766,-0.0935,0.279,0.365,-0.351,0.762,-0.0384,1.64
TCTTGTAGATAAAAGGTTAAGAAAGCCGAAGCCT,2.1,1.64,0.235,0.63,1.07,1.4,0.0184,1.84,0.655,1.91
TCATCTAGGTAATACAGGTGAAAGTCGGCATCTA,4.07,4.08,1.3,1.36,0.913,0.275,0.512,0.694,1.29,0.575
TAGCCTAGGTCATTCAAGGGCCAGTATAGAAAGC,1.4,2.93,0.0741,0.0632,1.31,2.5,0.325,2.93,0.561,3.9
ATCTCTAGGTAAACGTTCAGTGAATCCCGAGGAT,3.11,2.05,0.531,0.761,0.198,-0.434,-0.237,-0.544,-0.155,0.26
CCGACTGGGGTATAAGGTTACCATAAGCCAGCCC,1.17,1.24,-0.919,-1.39,0.667,0.301,-0.29,1.24,0.0701,0.726
CGTCCAAGGTCAAAGGTCAGTGATGAGATGACGG,4.14,5.89,0.972,0.974,3.97,6.83,1.94,8.65,1.61,6
CCTACTGCGCCAAAGGTCATTGATTCCAATGCTC,1.68,3.77,5.21,1.61,3.34,5.66,2.58,5.78,2.4,4.61
GCTTACGGGTCAAAGGATATAGCATGAATAGAAT,4.24,4.01,1.25,1.03,1.09,3.09,-0.166,3.94,0.713,3.54
ATCGAAAGGTCGTGAGGTGATTATACAGAAAGGC,0.336,1.93,1.12,1.16,1.42,3.14,0.165,3.89,0.608,4.08
ATCTCTAGGTAAAAGTTCAGGGAATCCCGAGGAT,2.01,3.72,1.02,1.51,1.25,1.96,1.15,2.06,1.33,2.62
CGTCCAAGGTGAATGCTAGGTCAGTGAAAGCATT,2.03,2.41,-0.677,-0.549,0.968,0.776,-0.645,1.8,-0.245,2.42
CTCGAAAGGTCGTGCTCAGGTGATTATACCAAAC,0.733,1.72,1.57,0.403,2.1,3.55,0.276,4.32,0.268,3.86
AGTCAAAGTTCACTAGGTAACGTCAGATTCAGCT,2.77,4.95,1.36,0.959,2.35,3.97,3.07,3.22,1.07,4.88
GCTTACCGGTCAAAGGTTATAGCATGAATAGAAT,1.07,3.62,1.01,0.383,1.71,3.63,0.0899,5.64,0.15,3.59
ATATGTAGGTTACATCCGGGTCATTCCGGCTATG,7.45,7.39,4.71,3.42,2.43,3.36,1.56,3.56,0.832,2.14
AGTCAAAGTTCACTAGGTATCGTAAGATTCAGCT,1.2,3.6,1.14,1.1,2.46,4.04,3.44,2.8,1.06,4.7
ACAGAAAGGTGATGAAGGTAACTCAGGCTATCAT,0.962,1.45,0.665,0.683,0.688,0.335,0.0962,0.91,0.63,1.74
CCAGACAGGTGAGAAGGTAACTCTGCCTCGATTA,1.34,0.644,-0.0545,-0.239,0.832,0.051,0.394,0.441,-0.197,0.638
TTAGACAGGTGAAGGTAACTCAGGTACGCAGTCG,1.15,1.49,1.36,0.841,0.811,0.344,-0.00345,0.387,0.607,0.951
CCTAATAGTTGACCATAAGGGCAACCGAAGCTCG,-0.0162,0.473,0.327,0.353,1.09,0.821,0.596,1.27,1.46,1.72
GCTATTAGTTGAAAGGGCAACGGAATGATTCTCG,0.701,0.992,1.04,0.361,0.8,0.606,0.255,1.19,0.995,1.93
